Holding throughout (test): NCI-60 one-dose screen, 48 h (100 = growth as untreated, 0 = no growth, -100 = all killed)
One experiment deals with NCI-H23 lung. The note with it: 10 µM unless noted.
The next experiment concerns NCI-H226 lung. To be noted: 10 µM unless noted.
The next experiment has as its system NCI-H322M lung. To be noted: 10 µM unless noted.
The next experiment relates to HOP-62 NSCLC. To be noted: 10 µM unless noted.
For a further experiment, the system named is NCI-H460 lung. The note with it: 10 µM unless noted.
In another experiment the test system is HOP-92 NSCLC. The note with it: 10 µM unless noted.
In a further experiment the test system is NCI-H522 lung. To be noted: 10 µM unless noted.
The test system of another experiment is A549/ATCC NSCLC. To be noted: 10 µM unless noted.
A further experiment deals with 786-0 renal. To be noted: 10 µM unless noted.
For a further experiment, the system named is COLO 205 colon. The note with it: 10 µM unless noted.
A further experiment has as its system DU-145 prostate. To be noted: 10 µM unless noted.
The next experiment has as its system K-562 leukemia. The note with it: 10 µM unless noted.
A further experiment concerns MALME-3M melanoma. To be noted: 10 µM unless noted.
The next experiment concerns MDA-MB-231 breast. The note with it: 10 µM unless noted.
For the next experiment, the system named is SF-268 CNS. The note with it: 10 µM unless noted.
The test system of the next experiment is SF-295 CNS. The note with it: 10 µM unless noted.
In another experiment the test system is SF-539 CNS. To be noted: 10 µM unless noted.
In the next experiment the test system is UACC-257 melanoma. To be noted: 10 µM.
A further experiment deals with M14 melanoma. The note with it: 10 µM unless noted.
A further experiment has as its system RXF 393 renal. To be noted: 10 µM unless noted.

This is part of a sample that, as a whole, favours compounds with a hit. Of some 83,000 tested, about 20% had one in any assay.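 For each line, cells grew in 96-well plates with the test compound present at a single concentration for 48 hours.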 Unmarked numbers belong to inactive results. Calls of active or inactive are those of the source. The calls were made as follows: active = growth percent below 10; inactive = the rest.

As for `CCOC(=O)c1c(Nc2ccccc2)nn2c(-c3ccc(OC)c(OC)c3)ccnc12`, the growth in the experiment with NCI-H23 lung was 70.8%; with NCI-H226 lung, 54.9%; in the experiment with NCI-H322M lung, 92.5%; in the experiment on HOP-62 NSCLC, 72.7%; in the experiment with NCI-H460 lung it was 47.9%; in the experiment on HOP-92 NSCLC, 5.27% (active). In addition, the growth was 69.3% with NCI-H522 lung; 52.6% in the experiment on A549/ATCC NSCLC; 37.6% in the experiment on 786-0 renal; 55.7% with COLO 205 colon; 74.2% in the experiment with DU-145 prostate; 19.8% in the experiment with K-562 leukemia. In addition, the growth is 76.2% in the experiment on MALME-3M melanoma; 34.9% in the experiment with MDA-MB-231 breast; 68.1% with SF-268 CNS; 49% with SF-295 CNS; 60.2% in the experiment on SF-539 CNS; 95.2% with UACC-257 melanoma. Further, the growth with M14 melanoma was 53.6%.

Take `Cc1occc1-c1nc2s/c(=C\c3cn(-c4ccccc4)nc3-c3ccccc3)c(=O)n2n1`: the growth with NCI-H23 lung was 88.5%; with NCI-H226 lung, 97.4%; in the experiment on NCI-H322M lung, 107%; in the experiment with HOP-62 NSCLC, 118%; in the experiment on NCI-H460 lung it was 103%; in the experiment on HOP-92 NSCLC, 67.8%. The growth was 92.3% with NCI-H522 lung; 95.7% with A549/ATCC NSCLC; 101% in the experiment on 786-0 renal; 118% in the experiment on COLO 205 colon; 106% in the experiment on DU-145 prostate; 106% with K-562 leukemia. For the same compound, the growth in the experiment with MALME-3M melanoma is 101%; with MDA-MB-231 breast, 97.8%; with SF-268 CNS it was 101%; with SF-295 CNS, 101%; in the experiment on SF-539 CNS, 91.2%; with UACC-257 melanoma, 96%. Moreover, the growth in the experiment with M14 melanoma was 100%.

As for `O=S(=O)(Nc1ccc(-n2cnc3cc(-c4ccc(O)cc4)ccc32)cc1)C1CC1`, the growth is 101% in the experiment on NCI-H23 lung; 96.2% with NCI-H226 lung; 90.9% in the experiment on NCI-H322M lung; 86.8% in the experiment with HOP-62 NSCLC; 88.7% in the experiment on NCI-H460 lung; 115% in the experiment with HOP-92 NSCLC. The growth in the experiment on NCI-H522 lung was 73.7%; in the experiment on A549/ATCC NSCLC, 82.2%; in the experiment with 786-0 renal it was 86.6%; in the experiment on COLO 205 colon it was 123%; in the experiment on DU-145 prostate, 95.3%; in the experiment on K-562 leukemia, 59.8%. Also, the growth is 98.5% in the experiment on MALME-3M melanoma; 84.3% in the experiment with MDA-MB-231 breast; 83.3% in the experiment with SF-268 CNS; 90.1% in the experiment on SF-295 CNS; 71.8% with SF-539 CNS; 98.2% with UACC-257 melanoma. Besides, the growth with M14 melanoma is 96.6%.

For the compound `CS(=O)(=O)c1nccc(-c2c(-c3ccc(F)c(OCc4ccc(F)cc4)c3)nc3sccn23)n1`, the growth is 99.2% in the experiment with NCI-H23 lung; 83.7% in the experiment with NCI-H226 lung; -78.2% (active) in the experiment on NCI-H322M lung; 68.3% with HOP-62 NSCLC; 10.3% with NCI-H460 lung; 23% with HOP-92 NSCLC. Further, the growth was 53.9% in the experiment on NCI-H522 lung; 104% in the experiment on A549/ATCC NSCLC; 95.1% in the experiment on 786-0 renal; 109% with COLO 205 colon; -96.4% (active) in the experiment with DU-145 prostate; 111% in the experiment with MALME-3M melanoma. The growth was 79.9% in the experiment on MDA-MB-231 breast; 84.2% with RXF 393 renal; 96.1% in the experiment with SF-268 CNS; 96.9% with SF-295 CNS; 90.1% in the experiment with SF-539 CNS; -56.9% (active) in the experiment with UACC-257 melanoma. The growth with M14 melanoma was 81.3%.

As for `Cc1nc(-c2cc3ccccc3c(N3CCN(C)CC3)n2)cs1`, the growth was 99.9% in the experiment with NCI-H23 lung; 101% with NCI-H226 lung; 106% in the experiment with NCI-H322M lung; 98.1% in the experiment with HOP-62 NSCLC; 103% in the experiment on NCI-H460 lung; 61.1% in the experiment on HOP-92 NSCLC. Further, the growth in the experiment on NCI-H522 lung is 94%; in the experiment with A549/ATCC NSCLC, 97.7%; in the experiment with 786-0 renal, 93.2%; in the experiment with COLO 205 colon, 88.5%; in the experiment on DU-145 prostate, 109%; in the experiment with K-562 leukemia, 91.5%. Also, the growth in the experiment with MALME-3M melanoma was 96.5%; with MDA-MB-231 breast, 90.3%; in the experiment with SF-268 CNS it was 87.3%; in the experiment with SF-295 CNS, 93.1%; with SF-539 CNS it was 85.2%; in the experiment on UACC-257 melanoma it was 101%. Also, in the experiment with M14 melanoma, the growth was 95.4%.

As to `CS(=O)(=O)c1ccc2c(c1)c1c(n2S(=O)(=O)c2ccc(Cl)cc2)CCCC1`, the growth in the experiment on NCI-H23 lung was 36.3%; in the experiment with NCI-H226 lung it was 53.6%; in the experiment with NCI-H322M lung it was 49.1%; with HOP-62 NSCLC, 38.5%; in the experiment on NCI-H460 lung it was 9.54% (active); in the experiment with HOP-92 NSCLC it was 32.7%. The growth was -44.5% (active) in the experiment with NCI-H522 lung; 48.7% in the experiment on A549/ATCC NSCLC; 40.4% with 786-0 renal; -36.3% (active) in the experiment on COLO 205 colon; 22.9% in the experiment with DU-145 prostate; 54.5% in the experiment with MALME-3M melanoma. In addition, the growth with MDA-MB-231 breast was 29.8%; with RXF 393 renal, -0.699% (active); with SF-268 CNS it was 63.3%; with SF-295 CNS, 21%; with SF-539 CNS it was 2.97% (active); with UACC-257 melanoma, 60.6%. Also, in the experiment on M14 melanoma, the growth is 26.3%.

As to `CS(=O)c1nccc(-c2c(-c3ccc(F)c(OCc4ccc(F)cc4)c3)nc3sccn23)n1` (stereo not drawn), the growth with NCI-H23 lung is 61.6%; in the experiment with NCI-H226 lung it was 95.3%; in the experiment with NCI-H322M lung, 62.7%; in the experiment on HOP-62 NSCLC, 100%; in the experiment with NCI-H460 lung, 35.6%; in the experiment on HOP-92 NSCLC, 16.9%. Also, the growth with NCI-H522 lung was -51.8% (active); in the experiment with A549/ATCC NSCLC, 102%; in the experiment on 786-0 renal, 100%; with COLO 205 colon, 100%; in the experiment on DU-145 prostate, -9.49% (active); in the experiment on MALME-3M melanoma it was 92.3%. Moreover, the growth in the experiment with MDA-MB-231 breast was 67.8%; with RXF 393 renal, 87.6%; with SF-268 CNS it was 100%; in the experiment on SF-295 CNS, 97.8%; in the experiment on SF-539 CNS it was 88.4%; with UACC-257 melanoma, -24.6% (active). The growth with M14 melanoma was 81.6%.

The record behind these values is PubChem BioAssay (NCI).
